# Test results published in paper PMC11006913.
# Substitutions are numbered along the chain they refer to.
# Assays:
# Test in all cases: PBM; 200 nM protein, PBS
# Conditions in all cases: dsDNA, one strand shown
# NKX2-5 [1] = target: NKX2-5 (Homo sapiens, UniProt P52952 125-210, R139K)
# MSX2 [2] = target: MSX2 (Homo sapiens, UniProt P35548 130-214, R199I)
# ALX3 [3] = target: ALX3 (Homo sapiens, UniProt O95076 139-225, N203Q)
# MSX2 [4] = target: MSX2 (Homo sapiens, UniProt P35548 130-214)
# ALX3 [5] = target: ALX3 (Homo sapiens, UniProt O95076 139-225)
# Chain of ALX3 (Homo sapiens, UniProt O95076 139-225) (O95076 139-225): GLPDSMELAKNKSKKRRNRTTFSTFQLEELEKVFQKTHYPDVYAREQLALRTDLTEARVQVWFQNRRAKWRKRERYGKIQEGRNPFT
# ALX3 [6] = target: ALX3 (Homo sapiens, UniProt O95076 139-225, L168Q)
# Chain of ALX3 (Homo sapiens, UniProt O95076 139-225, L168Q) (O95076 139-225 L168Q): as the sequence (O95076 139-225) above, with L30Q counted along it
# ALX3 [7] = target: ALX3 (Homo sapiens, UniProt O95076 139-225, L168V)
# Chain of ALX3 (Homo sapiens, UniProt O95076 139-225, L168V) (O95076 139-225 L168V): as the sequence (O95076 139-225) above, with L30V counted along it
# MSX2 [8] = target: MSX2 (Homo sapiens, UniProt P35548 130-214, F161Y)
# Chain of MSX2 (Homo sapiens, UniProt P35548 130-214, F161Y) (P35548 130-214 F161Y): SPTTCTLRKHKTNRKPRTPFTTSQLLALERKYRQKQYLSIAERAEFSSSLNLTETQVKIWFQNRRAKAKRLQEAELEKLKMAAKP
# ALX3 [9] = target: ALX3 (Homo sapiens, UniProt O95076 139-225, N203S)
# Chain of ALX3 (Homo sapiens, UniProt O95076 139-225, N203S) (O95076 139-225 N203S): as the sequence (O95076 139-225) above, with N65S counted along it
# NKX2-5 [10] = target: NKX2-5 (Homo sapiens, UniProt P52952 125-210)
# Chain of NKX2-5 (Homo sapiens, UniProt P52952 125-210) (P52952 125-210): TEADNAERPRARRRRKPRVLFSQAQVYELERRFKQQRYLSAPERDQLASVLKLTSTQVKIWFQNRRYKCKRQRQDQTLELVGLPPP
# NKX2-6 [11] = target: T1, NKX2-6 (Homo sapiens, UniProt A6NCS4 118-204, R150C)
# T1 sequence: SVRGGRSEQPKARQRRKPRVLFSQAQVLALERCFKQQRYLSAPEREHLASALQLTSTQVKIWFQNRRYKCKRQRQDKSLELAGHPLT
# NKX2-6 [12] = target: T2, NKX2-6 (Homo sapiens, UniProt A6NCS4 118-204)
# T2 sequence: T1 sequence with C33R
# NKX2-6 [13] = target: T3, NKX2-6 (Homo sapiens, UniProt A6NCS4 118-204, F151L)
# T3 sequence: T1 sequence with C33R, F34L
# NKX3-2 [14] = target: NKX3-2 (Homo sapiens, UniProt P78367 192-278, P234S)
# Chain of NKX3-2 (Homo sapiens, UniProt P78367 192-278, P234S) (P78367 192-278 P234S): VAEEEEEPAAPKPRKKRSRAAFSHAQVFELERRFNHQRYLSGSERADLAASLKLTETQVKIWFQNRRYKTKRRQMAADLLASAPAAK
# NKX3-2 [15] = target: NKX3-2 (Homo sapiens, UniProt P78367 192-278)
# Chain of NKX3-2 (Homo sapiens, UniProt P78367 192-278) (P78367 192-278): as the sequence (P78367 192-278 P234S) above, with S43P counted along it
# NKX2-4 = target: T4, NKX2-4 (Homo sapiens, UniProt Q9H2Z4 175-261, R246Q)
# T4 sequence: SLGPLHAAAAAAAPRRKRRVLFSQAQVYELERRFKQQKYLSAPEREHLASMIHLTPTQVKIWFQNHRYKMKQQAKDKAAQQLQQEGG
# ALX1 [16] = target: ALX1 (Homo sapiens, UniProt Q15699 118-204, L144V)
# Chain of ALX1 (Homo sapiens, UniProt Q15699 118-204, L144V) (Q15699 118-204 L144V): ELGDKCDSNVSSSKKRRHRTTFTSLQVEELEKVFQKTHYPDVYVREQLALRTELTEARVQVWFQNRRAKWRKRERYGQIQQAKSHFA
# ALX1 [17] = target: ALX1 (Homo sapiens, UniProt Q15699 118-204, L144R)
# Chain of ALX1 (Homo sapiens, UniProt Q15699 118-204, L144R) (Q15699 118-204 L144R): as the sequence (Q15699 118-204 L144V) above, with V27R counted along it
# ALX1 [18] = target: ALX1 (Homo sapiens, UniProt Q15699 118-204)
# Chain of ALX1 (Homo sapiens, UniProt Q15699 118-204) (Q15699 118-204): as the sequence (Q15699 118-204 L144V) above, with V27L counted along it
# Chain of NKX2-5 (Homo sapiens, UniProt P52952 125-210, R139K) (P52952 125-210 R139K): as the sequence (P52952 125-210) above, with R15K counted along it
# Chain of MSX2 (Homo sapiens, UniProt P35548 130-214) (P35548 130-214): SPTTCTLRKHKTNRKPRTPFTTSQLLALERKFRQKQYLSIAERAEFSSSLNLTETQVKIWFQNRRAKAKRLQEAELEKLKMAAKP
# Chain of ALX3 (Homo sapiens, UniProt O95076 139-225, N203Q) (O95076 139-225 N203Q): as the sequence (O95076 139-225) above, with N65Q counted along it
# Chain of MSX2 (Homo sapiens, UniProt P35548 130-214, R199I) (P35548 130-214 R199I): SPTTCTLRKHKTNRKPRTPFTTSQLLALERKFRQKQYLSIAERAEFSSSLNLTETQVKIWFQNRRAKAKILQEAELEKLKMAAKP
sequence,measurement,setting,value
CCGACGCA,binding signal,NKX2-5 [1],"8.78 upbm affinity estimate (log intensity, higher = more binding, comparable within an allelic series)"
same,binding signal,MSX2 [2],"9.38 upbm affinity estimate (log intensity, higher = more binding, comparable within an allelic series)"
same,binding signal,ALX3 [3],"7.72 upbm affinity estimate (log intensity, higher = more binding, comparable within an allelic series)"
same,binding signal,MSX2 [4],"9.17 upbm affinity estimate (log intensity, higher = more binding, comparable within an allelic series)"
same,binding signal,ALX3 [5],"7.54 upbm affinity estimate (log intensity, higher = more binding, comparable within an allelic series)"
same,binding signal,ALX3 [6],"7.69 upbm affinity estimate (log intensity, higher = more binding, comparable within an allelic series)"
same,binding signal,ALX3 [7],"7.71 upbm affinity estimate (log intensity, higher = more binding, comparable within an allelic series)"
same,binding signal,MSX2 [8],"9.25 upbm affinity estimate (log intensity, higher = more binding, comparable within an allelic series)"
same,binding signal,ALX3 [9],"7.75 upbm affinity estimate (log intensity, higher = more binding, comparable within an allelic series)"
same,binding signal,NKX2-5 [10],"8.7 upbm affinity estimate (log intensity, higher = more binding, comparable within an allelic series)"
CACTTACC,binding signal,NKX2-5 [1],"12.4 upbm affinity estimate (log intensity, higher = more binding, comparable within an allelic series)"
same,binding signal,NKX2-6 [11],"11.6 upbm affinity estimate (log intensity, higher = more binding, comparable within an allelic series)"
same,binding signal,NKX2-6 [12],"13.4 upbm affinity estimate (log intensity, higher = more binding, comparable within an allelic series)"
same,binding signal,NKX2-6 [13],"10.7 upbm affinity estimate (log intensity, higher = more binding, comparable within an allelic series)"
same,binding signal,NKX3-2 [14],"12.7 upbm affinity estimate (log intensity, higher = more binding, comparable within an allelic series)"
same,binding signal,NKX2-5 [10],"12.3 upbm affinity estimate (log intensity, higher = more binding, comparable within an allelic series)"
same,binding signal,NKX3-2 [15],"12.8 upbm affinity estimate (log intensity, higher = more binding, comparable within an allelic series)"
CCTCCGGA,binding signal,NKX2-5 [1],"8.88 upbm affinity estimate (log intensity, higher = more binding, comparable within an allelic series)"
same,binding signal,NKX2-6 [11],"9.54 upbm affinity estimate (log intensity, higher = more binding, comparable within an allelic series)"
same,binding signal,NKX2-5 [10],"8.86 upbm affinity estimate (log intensity, higher = more binding, comparable within an allelic series)"
ACTTAAGA,binding signal,NKX2-5 [1],"12.3 upbm affinity estimate (log intensity, higher = more binding, comparable within an allelic series)"
same,binding signal,NKX2-6 [12],"13.4 upbm affinity estimate (log intensity, higher = more binding, comparable within an allelic series)"
same,binding signal,NKX2-4,"12.9 upbm affinity estimate (log intensity, higher = more binding, comparable within an allelic series)"
same,binding signal,NKX2-6 [13],"10.8 upbm affinity estimate (log intensity, higher = more binding, comparable within an allelic series)"
AAGTGGCC,binding signal,NKX2-5 [1],"12.4 upbm affinity estimate (log intensity, higher = more binding, comparable within an allelic series)"
same,binding signal,NKX2-6 [11],"11.6 upbm affinity estimate (log intensity, higher = more binding, comparable within an allelic series)"
same,binding signal,NKX2-6 [12],"13.3 upbm affinity estimate (log intensity, higher = more binding, comparable within an allelic series)"
same,binding signal,NKX2-6 [13],"10.5 upbm affinity estimate (log intensity, higher = more binding, comparable within an allelic series)"
same,binding signal,NKX3-2 [14],"12.9 upbm affinity estimate (log intensity, higher = more binding, comparable within an allelic series)"
same,binding signal,NKX2-5 [10],"12.4 upbm affinity estimate (log intensity, higher = more binding, comparable within an allelic series)"
same,binding signal,NKX3-2 [15],"13.1 upbm affinity estimate (log intensity, higher = more binding, comparable within an allelic series)"
CTAAGTGC,binding signal,NKX2-5 [1],"12.8 upbm affinity estimate (log intensity, higher = more binding, comparable within an allelic series)"
same,binding signal,NKX2-6 [11],"11.8 upbm affinity estimate (log intensity, higher = more binding, comparable within an allelic series)"
same,binding signal,NKX2-6 [12],"13.7 upbm affinity estimate (log intensity, higher = more binding, comparable within an allelic series)"
same,binding signal,NKX2-6 [13],"11 upbm affinity estimate (log intensity, higher = more binding, comparable within an allelic series)"
same,binding signal,NKX3-2 [14],"13 upbm affinity estimate (log intensity, higher = more binding, comparable within an allelic series)"
same,binding signal,NKX2-5 [10],"12.7 upbm affinity estimate (log intensity, higher = more binding, comparable within an allelic series)"
same,binding signal,NKX3-2 [15],"13 upbm affinity estimate (log intensity, higher = more binding, comparable within an allelic series)"
CTGGCCGA,binding signal,NKX2-5 [1],"8.94 upbm affinity estimate (log intensity, higher = more binding, comparable within an allelic series)"
same,binding signal,NKX2-6 [11],"9.45 upbm affinity estimate (log intensity, higher = more binding, comparable within an allelic series)"
same,binding signal,NKX2-5 [10],"8.74 upbm affinity estimate (log intensity, higher = more binding, comparable within an allelic series)"
GCGGCCAC,binding signal,NKX2-5 [1],"8.75 upbm affinity estimate (log intensity, higher = more binding, comparable within an allelic series)"
same,binding signal,NKX2-6 [11],"9.34 upbm affinity estimate (log intensity, higher = more binding, comparable within an allelic series)"
same,binding signal,NKX2-5 [10],"8.78 upbm affinity estimate (log intensity, higher = more binding, comparable within an allelic series)"
CCAGCAGG,binding signal,NKX2-5 [1],"8.6 upbm affinity estimate (log intensity, higher = more binding, comparable within an allelic series)"
same,binding signal,ALX1 [16],"6.58 upbm affinity estimate (log intensity, higher = more binding, comparable within an allelic series)"
same,binding signal,ALX1 [17],"6.51 upbm affinity estimate (log intensity, higher = more binding, comparable within an allelic series)"
same,binding signal,ALX1 [18],"6.53 upbm affinity estimate (log intensity, higher = more binding, comparable within an allelic series)"
same,binding signal,NKX2-5 [10],"8.77 upbm affinity estimate (log intensity, higher = more binding, comparable within an allelic series)"
AGTCCTTA,binding signal,NKX2-5 [1],"11.3 upbm affinity estimate (log intensity, higher = more binding, comparable within an allelic series)"
same,binding signal,NKX2-6 [11],"10.8 upbm affinity estimate (log intensity, higher = more binding, comparable within an allelic series)"
same,binding signal,NKX2-5 [10],"11.2 upbm affinity estimate (log intensity, higher = more binding, comparable within an allelic series)"
CGTCGGTC,binding signal,NKX2-5 [1],"8.88 upbm affinity estimate (log intensity, higher = more binding, comparable within an allelic series)"
same,binding signal,NKX2-6 [11],"9.56 upbm affinity estimate (log intensity, higher = more binding, comparable within an allelic series)"
same,binding signal,NKX2-6 [12],"9.23 upbm affinity estimate (log intensity, higher = more binding, comparable within an allelic series)"
same,binding signal,NKX2-6 [13],"9.36 upbm affinity estimate (log intensity, higher = more binding, comparable within an allelic series)"
same,binding signal,NKX2-5 [10],"8.91 upbm affinity estimate (log intensity, higher = more binding, comparable within an allelic series)"
TAAGTGCA,binding signal,NKX2-5 [1],"12.6 upbm affinity estimate (log intensity, higher = more binding, comparable within an allelic series)"
same,binding signal,NKX2-6 [11],"11.9 upbm affinity estimate (log intensity, higher = more binding, comparable within an allelic series)"
same,binding signal,NKX2-6 [12],"13.5 upbm affinity estimate (log intensity, higher = more binding, comparable within an allelic series)"
same,binding signal,NKX2-6 [13],"10.9 upbm affinity estimate (log intensity, higher = more binding, comparable within an allelic series)"
same,binding signal,NKX3-2 [14],"12.8 upbm affinity estimate (log intensity, higher = more binding, comparable within an allelic series)"
same,binding signal,NKX2-5 [10],"12.4 upbm affinity estimate (log intensity, higher = more binding, comparable within an allelic series)"
same,binding signal,NKX3-2 [15],"12.9 upbm affinity estimate (log intensity, higher = more binding, comparable within an allelic series)"
AAGTGGGC,binding signal,NKX2-5 [1],"12.4 upbm affinity estimate (log intensity, higher = more binding, comparable within an allelic series)"
same,binding signal,NKX2-6 [11],"11.5 upbm affinity estimate (log intensity, higher = more binding, comparable within an allelic series)"
same,binding signal,NKX3-2 [14],"12.8 upbm affinity estimate (log intensity, higher = more binding, comparable within an allelic series)"
same,binding signal,NKX2-5 [10],"12.3 upbm affinity estimate (log intensity, higher = more binding, comparable within an allelic series)"
same,binding signal,NKX3-2 [15],"12.9 upbm affinity estimate (log intensity, higher = more binding, comparable within an allelic series)"
AAGTGCCT,binding signal,NKX2-5 [1],"12.4 upbm affinity estimate (log intensity, higher = more binding, comparable within an allelic series)"
same,binding signal,NKX2-6 [11],"11.7 upbm affinity estimate (log intensity, higher = more binding, comparable within an allelic series)"
same,binding signal,NKX2-6 [13],"10.8 upbm affinity estimate (log intensity, higher = more binding, comparable within an allelic series)"
same,binding signal,NKX3-2 [14],"12.5 upbm affinity estimate (log intensity, higher = more binding, comparable within an allelic series)"
same,binding signal,NKX2-5 [10],"12.3 upbm affinity estimate (log intensity, higher = more binding, comparable within an allelic series)"
same,binding signal,NKX3-2 [15],"12.6 upbm affinity estimate (log intensity, higher = more binding, comparable within an allelic series)"
AAGTGGCG,binding signal,NKX2-5 [1],"12.2 upbm affinity estimate (log intensity, higher = more binding, comparable within an allelic series)"
same,binding signal,NKX2-6 [11],"11.6 upbm affinity estimate (log intensity, higher = more binding, comparable within an allelic series)"
same,binding signal,NKX3-2 [14],"12.7 upbm affinity estimate (log intensity, higher = more binding, comparable within an allelic series)"
same,binding signal,NKX2-5 [10],"12.2 upbm affinity estimate (log intensity, higher = more binding, comparable within an allelic series)"
same,binding signal,NKX3-2 [15],"12.8 upbm affinity estimate (log intensity, higher = more binding, comparable within an allelic series)"
AATCTTGA,binding signal,NKX2-5 [1],"10.5 upbm affinity estimate (log intensity, higher = more binding, comparable within an allelic series)"
same,binding signal,NKX2-5 [10],"10.5 upbm affinity estimate (log intensity, higher = more binding, comparable within an allelic series)"
ACCATGGT,binding signal,NKX2-5 [1],"9.14 upbm affinity estimate (log intensity, higher = more binding, comparable within an allelic series)"
same,binding signal,NKX2-5 [10],"9.06 upbm affinity estimate (log intensity, higher = more binding, comparable within an allelic series)"
